# Reference: PubChem BioAssay AID2284143 (EPA ToxCast)
# The source made the active and inactive calls. How the source made its calls: active means hit-call score of the fitted dose curve at least 0.9, where 1 is the maximum; inactive means score below 0.9.
# Biological target: human Adenosine Receptor A2A, ADORA2A (gene 135) (UniProt P29274)
# Test: ERF_FR_GPCR_hADORA2A: Eurofins (ERF) G Protein-Coupled Receptor (GPCR) Radioligand Binding LeadHunter Assay for human Adenosine Receptor A2A Agonism, conducted at France lab site
# Protocol: ERF_FR_GPCR_hADORA2A is a biochemical, single-readout assay that uses extracted gene-proteins in a cell-free assay. Measurements were taken 2 hour after chemical dosing in a 96-well plate. See A2A Human Adenosine GPCR Binding (Agonist Radioligand) Assay, Cerep.ERF_FR_GPCR_hADORA2A is an assay component calculated from the ERF_FR_GPCR_hADORA2A assay. It is designed to measure radioligand binding using a type of binding reporter as detected by scintillation counting with radiometry technology.Data from the assay component ERF_FR_GPCR_hADORA2A was analyzed at the assay endpoint, ERF_FR_GPCR_hADORA2A, in the positive analysis fitting direction relative to DMSO as the negative control and baseline of activity. Using a type of binding reporter, gain-of-signal activity can be used to understand changes in binding as they relate to gene ADORA2A. To generalize the intended target to other relatable targets, this assay endpoint is annotated to the gpcr intended target family, where the subfamily is adenosine.
# Human cells are incubated for 60 minutes in room temprature, using [3H]CGS 21680 ligand at 6 Kd (nM) with NECA control inhibitor.Test Sample Requirements: Minimum for 1) Screen: 60 ul of 10 mM stock -OR- 1 mg (pre-weighed) for […] uM final testing. 2) Dose Response: 90 ul of 10 mM stock -OR- 1 mg (pre-weighed) for a top concentration at 10 uM.
# Chain of human Adenosine Receptor A2A, ADORA2A (gene 135) (P29274 whole entry, looked up): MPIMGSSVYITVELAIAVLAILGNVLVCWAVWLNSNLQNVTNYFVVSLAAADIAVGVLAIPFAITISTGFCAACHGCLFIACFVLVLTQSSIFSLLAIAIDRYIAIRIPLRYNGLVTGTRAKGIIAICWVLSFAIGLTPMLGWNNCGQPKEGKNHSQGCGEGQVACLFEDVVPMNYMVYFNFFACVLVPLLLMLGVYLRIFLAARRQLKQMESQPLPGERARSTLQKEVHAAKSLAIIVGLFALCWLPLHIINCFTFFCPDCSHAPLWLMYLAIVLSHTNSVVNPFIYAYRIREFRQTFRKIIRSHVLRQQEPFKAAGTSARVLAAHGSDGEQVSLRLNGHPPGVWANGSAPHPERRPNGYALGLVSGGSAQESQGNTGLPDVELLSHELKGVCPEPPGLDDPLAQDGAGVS
row,Compound,AC50
1,O=C(/C=C/c1ccc(O)cc1)CC(=O)/C=C/c1ccc(O)cc1,421 nM (active)
